The record followed here is PubChem BioAssay (NCI).

Compounds without any hit were thinned out: in the full panel of roughly 83,000, 20% have a hit.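 Testing used 96-well plates and a 48-hour single-concentration exposure. Example: -40 means 40% of the starting cells died.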 A number with no mark means an inactive call. The source made the active and inactive calls. The calls were made as follows: active = growth percent below 10; inactive = the rest.

Among the test systems are SR leukemia; RPMI-8226 leukemia; OVCAR-8 ovarian; OVCAR-5 ovarian; OVCAR-4 ovarian; SK-OV-3 ovarian; IGROV1 ovarian; OVCAR-3 ovarian; HS 578T breast; NCI/ADR-RES ovarian; T-47D breast; BT-549 breast; MDA-MB-435 melanoma; SW-620 colon; MCF7 breast; HCT-116 colon; HCC-2998 colon; KM12 colon.
Common to all, as to assay: NCI-60 one-dose screen, 48 h (100 = growth as untreated, 0 = no growth, -100 = all killed)
Common to all, as to conditions: 10 µM unless noted

With `C=C1CC[C@@H]2[C@](C)(COC(C)=O)[C@H](OC(C)=O)CC[C@@]2(C)[C@@H]1CC(Nc1ccc(S(=O)(=O)Nc2nc(C)cc(C)n2)cc1)C1=CCOC1=O` (some centres not stated), the growth with SR leukemia was 22.2%; with RPMI-8226 leukemia, 2.24% (active); with OVCAR-8 ovarian it was 62%; with OVCAR-5 ovarian it was 103%; in the test with OVCAR-4 ovarian, 65%; in the test with SK-OV-3 ovarian, 112%. Also, the growth in the test on IGROV1 ovarian was 81.5%; in the test on OVCAR-3 ovarian, 44.8%; with HS 578T breast, 99.8%; in the test on NCI/ADR-RES ovarian, 66.6%; with T-47D breast, 68.8%; with BT-549 breast, 71.9%. Moreover, the growth in the test with MDA-MB-435 melanoma is 67%; in the test on SW-620 colon, 40%; in the test with MCF7 breast, 40.3%; with HCT-116 colon, 39.2%; in the test on HCC-2998 colon, 100%; in the test on KM12 colon it was 64.7%.

Turning to `COc1cccc(-n2cc(-c3nc(Nc4cc(C)[nH]n4)c4ccccc4n3)nn2)c1`, the growth in the test with SR leukemia is 27.8%; in the test on RPMI-8226 leukemia, 48.4%; in the test with OVCAR-8 ovarian it was 38.3%; in the test with OVCAR-5 ovarian, 56.5%; with OVCAR-4 ovarian, 17.2%; in the test on SK-OV-3 ovarian it was 10.8%. The growth in the test with IGROV1 ovarian is 18%; with OVCAR-3 ovarian, 59.4%; in the test on HS 578T breast, 46.4%; in the test with NCI/ADR-RES ovarian, 30.6%; with T-47D breast, 17.6%; in the test on BT-549 breast, 49.3%. The growth in the test with MDA-MB-435 melanoma is 34%; in the test on SW-620 colon, 66.5%; in the test with MCF7 breast, 37.6%; in the test on HCT-116 colon it was 41.5%; with HCC-2998 colon it was 44.5%; in the test on KM12 colon, 23%.

For the compound `O=C1/C(=C\c2cn(C(=O)c3ccc(Cl)cc3)c3ccccc23)c2ccccc2N1c1c(Cl)cccc1Cl`, the growth in the test on SR leukemia was 99.6%; with RPMI-8226 leukemia, 101%; in the test with OVCAR-8 ovarian it was 113%; in the test with OVCAR-5 ovarian, 94.3%; with OVCAR-4 ovarian, 99.5%; in the test with SK-OV-3 ovarian, 116%. The growth in the test with IGROV1 ovarian is 99.2%; in the test with OVCAR-3 ovarian, 116%; with HS 578T breast, 107%; in the test with NCI/ADR-RES ovarian it was 99.7%; in the test on T-47D breast, 92.5%; with BT-549 breast, 107%. Moreover, the growth with MDA-MB-435 melanoma is 116%; in the test on SW-620 colon it was 105%; in the test on MCF7 breast, 95.7%; in the test on HCT-116 colon it was 94.1%; in the test on HCC-2998 colon, 102%; in the test with KM12 colon it was 111%.

On to `O=c1c2cccc3c(Nc4c(F)cccc4F)ccc(c32)c2nc3ccccc3n12`, for which the growth with SR leukemia was 21.5%; with RPMI-8226 leukemia, 75.4%; with OVCAR-8 ovarian, 92.9%; with OVCAR-5 ovarian, 99.5%; in the test with OVCAR-4 ovarian it was 82.9%; with SK-OV-3 ovarian it was 89.1%. Moreover, the growth was 53.4% in the test on IGROV1 ovarian; 91.5% in the test on OVCAR-3 ovarian; 110% in the test with HS 578T breast; 95.4% in the test with NCI/ADR-RES ovarian; 52.7% in the test on T-47D breast; 98.7% in the test with BT-549 breast. Further, the growth is 111% in the test with MDA-MB-435 melanoma; 102% with SW-620 colon; 20.4% in the test with MCF7 breast; 98.4% with HCT-116 colon; 72.7% with HCC-2998 colon; 78.9% in the test with KM12 colon.

Turning to `Cc1cccc(NC(=O)c2sc3nc4c(cc3c2N)C(=O)CCC4)c1`, the growth was 26.2% in the test with SR leukemia; 31.6% with RPMI-8226 leukemia; 52.2% in the test with OVCAR-8 ovarian; 44.6% with OVCAR-5 ovarian; 40.1% in the test with OVCAR-4 ovarian; 35.3% with SK-OV-3 ovarian. In addition, the growth with IGROV1 ovarian was -4.52% (active); with OVCAR-3 ovarian, 7.66% (active); in the test on HS 578T breast it was 18.6%; with NCI/ADR-RES ovarian it was 17.4%; in the test with T-47D breast, 44%; in the test on BT-549 breast, 41.6%. Further, the growth was -52.8% (active) with MDA-MB-435 melanoma; 26.6% in the test on SW-620 colon; 22.6% in the test with MCF7 breast; 29.3% in the test with HCT-116 colon; 33.7% in the test with HCC-2998 colon; 21.4% in the test with KM12 colon.

Turning to `Cn1c(=O)c2c(ncn2CC[N+](C)(C)C)n(C)c1=O`, the growth in the test with SR leukemia was 94.7%; in the test with RPMI-8226 leukemia, 104%; with OVCAR-8 ovarian it was 105%; with OVCAR-5 ovarian, 105%; in the test on OVCAR-4 ovarian, 105%; in the test with SK-OV-3 ovarian it was 99.4%. Also, the growth with IGROV1 ovarian is 102%; in the test with OVCAR-3 ovarian, 105%; in the test with HS 578T breast it was 110%; with NCI/ADR-RES ovarian it was 102%; with T-47D breast, 88.8%; in the test with BT-549 breast, 115%. The growth with MDA-MB-435 melanoma is 104%; in the test on SW-620 colon, 106%; in the test with MCF7 breast, 99.9%; in the test with HCT-116 colon it was 100%; with HCC-2998 colon, 102%; in the test on KM12 colon, 105%.

Regarding `CS(=O)CCCCCN=C=S` (configuration not stated), the growth is -13.9% (active) in the test with SR leukemia; 5.22% (active) with RPMI-8226 leukemia; -8.89% (active) with OVCAR-8 ovarian; 11.6% in the test on OVCAR-5 ovarian; 21.4% with OVCAR-4 ovarian; 8.97% (active) in the test on SK-OV-3 ovarian. Besides, the growth in the test on IGROV1 ovarian is 7.98% (active); with OVCAR-3 ovarian, -20.4% (active); in the test on HS 578T breast, 11.6%; with NCI/ADR-RES ovarian, 1.36% (active); with T-47D breast, -26.3% (active); with BT-549 breast, 2.12% (active). In addition, the growth was 20.4% in the test with MDA-MB-435 melanoma; 5.5% (active) in the test with SW-620 colon; 0.852% (active) in the test on MCF7 breast; -2.02% (active) in the test on HCT-116 colon; -11.3% (active) with HCC-2998 colon; -12.6% (active) in the test with KM12 colon.

With `CCOC(=O)C(C#N)C1CCCCC1` (configuration not stated), the growth with SR leukemia was 84.3%; in the test with RPMI-8226 leukemia, 99.1%; with OVCAR-8 ovarian it was 103%; with OVCAR-5 ovarian, 99.8%; in the test on OVCAR-4 ovarian it was 118%; with SK-OV-3 ovarian it was 109%. The growth was 101% in the test with IGROV1 ovarian; 96.9% in the test with OVCAR-3 ovarian; 122% with HS 578T breast; 98.5% in the test on NCI/ADR-RES ovarian; 91.1% in the test on T-47D breast; 90.1% in the test on BT-549 breast. Also, the growth in the test on MDA-MB-435 melanoma was 97.6%; with SW-620 colon it was 106%; in the test on MCF7 breast, 123%; with HCT-116 colon it was 99.4%; with HCC-2998 colon it was 102%; in the test on KM12 colon, 107%.

Turning to `CCCCCCCCCC(=O)Oc1ccc(/C(=C(/C)Cc2cccc(OC)c2)c2ccc(OCCN(C)C)cc2)cc1`, the growth with SR leukemia is 106%; in the test on RPMI-8226 leukemia, 106%; with OVCAR-8 ovarian, 108%; with OVCAR-5 ovarian, 101%; in the test with OVCAR-4 ovarian, 115%; with SK-OV-3 ovarian, 113%. In addition, the growth in the test on IGROV1 ovarian is 110%; in the test on OVCAR-3 ovarian, 109%; in the test with HS 578T breast, 108%; in the test with NCI/ADR-RES ovarian, 98.4%; with T-47D breast, 69.4%; with BT-549 breast, 108%. The growth with MDA-MB-435 melanoma was 103%; in the test with SW-620 colon, 104%; in the test on MCF7 breast, 58.2%; in the test on HCT-116 colon it was 102%; with HCC-2998 colon, 100%; in the test with KM12 colon, 104%.
